Measured values reported in ChEMBL document CHEMBL2218924, “A broad activity screen in support of a chemogenomic map for kinase signalling research and drug discovery” (Biochem J, 2013).

How the values were obtained:
[1] = target: T1, Serine/threonine-protein kinase 17A (Homo sapiens) (UniProt Q9UEE5); details: at 10 µM
T1 sequence (whole entry): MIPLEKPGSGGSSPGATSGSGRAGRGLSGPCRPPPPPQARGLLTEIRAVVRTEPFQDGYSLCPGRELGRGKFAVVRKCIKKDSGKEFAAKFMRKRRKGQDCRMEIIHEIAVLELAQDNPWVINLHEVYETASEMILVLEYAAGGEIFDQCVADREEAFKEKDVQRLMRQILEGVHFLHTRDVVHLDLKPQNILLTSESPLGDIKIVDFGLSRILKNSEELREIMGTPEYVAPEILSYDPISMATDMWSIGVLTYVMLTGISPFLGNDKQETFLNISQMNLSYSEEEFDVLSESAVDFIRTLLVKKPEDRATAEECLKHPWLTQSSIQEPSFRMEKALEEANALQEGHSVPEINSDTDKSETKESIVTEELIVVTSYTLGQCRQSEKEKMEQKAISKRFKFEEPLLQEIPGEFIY

[2] = target: T2, Dual specificity tyrosine-phosphorylation-regulated kinase 2 (Homo sapiens) (UniProt Q92630); details: at 1 µM
T2 sequence (whole entry): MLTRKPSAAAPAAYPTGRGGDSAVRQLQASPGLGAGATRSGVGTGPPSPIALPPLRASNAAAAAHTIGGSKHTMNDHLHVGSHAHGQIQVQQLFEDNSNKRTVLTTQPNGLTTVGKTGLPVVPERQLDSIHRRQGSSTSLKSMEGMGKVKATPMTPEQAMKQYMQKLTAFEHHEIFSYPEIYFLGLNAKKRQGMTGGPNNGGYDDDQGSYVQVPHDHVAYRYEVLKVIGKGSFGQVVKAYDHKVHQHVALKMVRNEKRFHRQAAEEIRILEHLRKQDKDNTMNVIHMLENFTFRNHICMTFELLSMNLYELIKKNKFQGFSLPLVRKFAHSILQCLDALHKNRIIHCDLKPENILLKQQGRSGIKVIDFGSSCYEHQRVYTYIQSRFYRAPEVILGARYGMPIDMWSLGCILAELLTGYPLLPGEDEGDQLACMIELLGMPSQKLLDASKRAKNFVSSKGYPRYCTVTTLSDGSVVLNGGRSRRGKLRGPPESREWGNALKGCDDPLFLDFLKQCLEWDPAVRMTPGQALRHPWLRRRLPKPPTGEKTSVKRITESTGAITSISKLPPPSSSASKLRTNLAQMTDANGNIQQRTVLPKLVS

[3] = target: T2, Dual specificity tyrosine-phosphorylation-regulated kinase 2 (Homo sapiens); details: at 10 µM
[4] = target: Epidermal growth factor receptor (Homo sapiens) (UniProt P00533); details: at 1 µM
[5] = target: T3, Ephrin type-A receptor 1 (Homo sapiens) (UniProt P21709); details: at 1 µM
T3 sequence (whole entry): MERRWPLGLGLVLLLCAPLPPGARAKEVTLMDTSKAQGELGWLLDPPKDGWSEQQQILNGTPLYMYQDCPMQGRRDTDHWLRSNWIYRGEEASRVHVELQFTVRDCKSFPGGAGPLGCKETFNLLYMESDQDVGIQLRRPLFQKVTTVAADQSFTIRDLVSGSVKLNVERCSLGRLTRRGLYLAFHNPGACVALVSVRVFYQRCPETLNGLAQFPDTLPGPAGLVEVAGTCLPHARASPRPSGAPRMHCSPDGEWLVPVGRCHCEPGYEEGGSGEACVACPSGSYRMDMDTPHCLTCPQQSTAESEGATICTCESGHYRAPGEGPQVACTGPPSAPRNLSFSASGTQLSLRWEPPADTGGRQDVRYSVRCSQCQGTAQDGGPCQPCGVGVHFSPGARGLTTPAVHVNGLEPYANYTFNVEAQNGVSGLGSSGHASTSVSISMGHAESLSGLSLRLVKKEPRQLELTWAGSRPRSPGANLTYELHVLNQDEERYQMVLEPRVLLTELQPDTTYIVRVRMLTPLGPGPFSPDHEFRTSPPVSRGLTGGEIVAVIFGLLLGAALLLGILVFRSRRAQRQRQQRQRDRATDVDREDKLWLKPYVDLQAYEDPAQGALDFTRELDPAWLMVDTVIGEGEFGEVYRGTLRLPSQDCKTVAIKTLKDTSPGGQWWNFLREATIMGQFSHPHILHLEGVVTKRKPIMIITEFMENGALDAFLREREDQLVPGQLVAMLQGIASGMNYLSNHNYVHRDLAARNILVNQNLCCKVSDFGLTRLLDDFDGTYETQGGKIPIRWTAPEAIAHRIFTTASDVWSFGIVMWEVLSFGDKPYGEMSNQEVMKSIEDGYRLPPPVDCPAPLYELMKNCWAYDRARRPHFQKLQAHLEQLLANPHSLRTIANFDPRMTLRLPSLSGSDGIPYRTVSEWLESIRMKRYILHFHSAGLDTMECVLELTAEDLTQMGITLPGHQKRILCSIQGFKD

[6] = target: T3, Ephrin type-A receptor 1 (Homo sapiens); details: at 10 µM
[7] = target: Ephrin type-A receptor 2 (Homo sapiens) (UniProt P29317); details: at 1 µM
Ephrin type-A receptor 2 (Homo sapiens), sequence (P29317 whole entry): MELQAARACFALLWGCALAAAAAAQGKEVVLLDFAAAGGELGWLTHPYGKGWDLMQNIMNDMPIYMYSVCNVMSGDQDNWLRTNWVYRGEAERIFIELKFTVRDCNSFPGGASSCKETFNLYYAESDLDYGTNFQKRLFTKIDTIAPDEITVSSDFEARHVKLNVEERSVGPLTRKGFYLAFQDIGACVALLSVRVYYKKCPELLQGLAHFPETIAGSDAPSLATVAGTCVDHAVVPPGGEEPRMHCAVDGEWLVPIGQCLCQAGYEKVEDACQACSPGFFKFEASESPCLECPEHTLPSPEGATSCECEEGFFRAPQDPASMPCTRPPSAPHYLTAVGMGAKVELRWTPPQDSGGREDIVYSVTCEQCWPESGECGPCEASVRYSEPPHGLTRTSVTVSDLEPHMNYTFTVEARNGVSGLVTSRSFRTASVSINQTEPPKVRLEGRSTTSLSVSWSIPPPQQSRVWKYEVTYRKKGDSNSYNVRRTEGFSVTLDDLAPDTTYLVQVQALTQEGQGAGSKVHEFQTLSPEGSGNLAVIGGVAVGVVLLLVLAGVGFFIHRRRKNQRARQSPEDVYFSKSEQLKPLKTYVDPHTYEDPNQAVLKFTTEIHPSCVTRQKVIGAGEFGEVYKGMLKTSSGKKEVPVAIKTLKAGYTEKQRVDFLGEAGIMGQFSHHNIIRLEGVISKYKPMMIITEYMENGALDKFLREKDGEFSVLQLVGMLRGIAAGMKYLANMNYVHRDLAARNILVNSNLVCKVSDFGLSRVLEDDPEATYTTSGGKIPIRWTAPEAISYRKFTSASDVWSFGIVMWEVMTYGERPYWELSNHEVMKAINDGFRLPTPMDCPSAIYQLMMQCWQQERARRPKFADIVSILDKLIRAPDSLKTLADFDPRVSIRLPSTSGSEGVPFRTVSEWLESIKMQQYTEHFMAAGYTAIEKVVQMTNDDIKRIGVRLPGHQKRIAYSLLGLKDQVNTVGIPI

[8] = target: Ephrin type-A receptor 2 (Homo sapiens) (UniProt P29317); details: at 10 µM
[9] = target: T4, Ephrin type-A receptor 3 (Homo sapiens) (UniProt P29320); details: at 1 µM
T4 sequence (whole entry): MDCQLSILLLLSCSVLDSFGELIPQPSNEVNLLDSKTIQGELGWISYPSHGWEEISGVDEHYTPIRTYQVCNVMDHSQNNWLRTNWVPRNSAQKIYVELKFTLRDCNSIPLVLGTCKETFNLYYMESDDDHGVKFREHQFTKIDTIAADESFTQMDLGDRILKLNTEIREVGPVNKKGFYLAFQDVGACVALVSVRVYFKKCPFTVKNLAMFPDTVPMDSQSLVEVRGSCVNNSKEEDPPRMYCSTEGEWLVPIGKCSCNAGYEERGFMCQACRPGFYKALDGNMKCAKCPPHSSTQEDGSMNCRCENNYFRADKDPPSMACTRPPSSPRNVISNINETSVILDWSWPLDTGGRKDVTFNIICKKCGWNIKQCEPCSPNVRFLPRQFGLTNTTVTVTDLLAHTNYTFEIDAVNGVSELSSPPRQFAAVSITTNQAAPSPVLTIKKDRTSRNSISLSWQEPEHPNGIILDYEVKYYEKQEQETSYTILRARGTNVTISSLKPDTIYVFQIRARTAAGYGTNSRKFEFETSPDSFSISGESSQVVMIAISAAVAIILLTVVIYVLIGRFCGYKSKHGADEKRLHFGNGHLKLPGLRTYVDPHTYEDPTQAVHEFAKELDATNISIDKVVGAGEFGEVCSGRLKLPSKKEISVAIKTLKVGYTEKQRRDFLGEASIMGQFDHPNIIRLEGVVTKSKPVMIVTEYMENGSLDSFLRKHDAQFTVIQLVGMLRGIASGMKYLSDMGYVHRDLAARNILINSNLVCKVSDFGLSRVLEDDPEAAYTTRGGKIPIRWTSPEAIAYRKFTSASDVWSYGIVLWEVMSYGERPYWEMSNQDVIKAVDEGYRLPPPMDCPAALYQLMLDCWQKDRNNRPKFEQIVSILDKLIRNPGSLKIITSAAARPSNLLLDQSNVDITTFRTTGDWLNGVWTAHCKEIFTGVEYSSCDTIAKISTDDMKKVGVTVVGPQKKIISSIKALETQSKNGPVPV

[10] = target: T4, Ephrin type-A receptor 3 (Homo sapiens); details: at 10 µM
[11] = target: Ephrin type-A receptor 4 (Homo sapiens) (UniProt P54764); details: at 1 µM
Ephrin type-A receptor 4 (Homo sapiens), sequence (P54764 whole entry): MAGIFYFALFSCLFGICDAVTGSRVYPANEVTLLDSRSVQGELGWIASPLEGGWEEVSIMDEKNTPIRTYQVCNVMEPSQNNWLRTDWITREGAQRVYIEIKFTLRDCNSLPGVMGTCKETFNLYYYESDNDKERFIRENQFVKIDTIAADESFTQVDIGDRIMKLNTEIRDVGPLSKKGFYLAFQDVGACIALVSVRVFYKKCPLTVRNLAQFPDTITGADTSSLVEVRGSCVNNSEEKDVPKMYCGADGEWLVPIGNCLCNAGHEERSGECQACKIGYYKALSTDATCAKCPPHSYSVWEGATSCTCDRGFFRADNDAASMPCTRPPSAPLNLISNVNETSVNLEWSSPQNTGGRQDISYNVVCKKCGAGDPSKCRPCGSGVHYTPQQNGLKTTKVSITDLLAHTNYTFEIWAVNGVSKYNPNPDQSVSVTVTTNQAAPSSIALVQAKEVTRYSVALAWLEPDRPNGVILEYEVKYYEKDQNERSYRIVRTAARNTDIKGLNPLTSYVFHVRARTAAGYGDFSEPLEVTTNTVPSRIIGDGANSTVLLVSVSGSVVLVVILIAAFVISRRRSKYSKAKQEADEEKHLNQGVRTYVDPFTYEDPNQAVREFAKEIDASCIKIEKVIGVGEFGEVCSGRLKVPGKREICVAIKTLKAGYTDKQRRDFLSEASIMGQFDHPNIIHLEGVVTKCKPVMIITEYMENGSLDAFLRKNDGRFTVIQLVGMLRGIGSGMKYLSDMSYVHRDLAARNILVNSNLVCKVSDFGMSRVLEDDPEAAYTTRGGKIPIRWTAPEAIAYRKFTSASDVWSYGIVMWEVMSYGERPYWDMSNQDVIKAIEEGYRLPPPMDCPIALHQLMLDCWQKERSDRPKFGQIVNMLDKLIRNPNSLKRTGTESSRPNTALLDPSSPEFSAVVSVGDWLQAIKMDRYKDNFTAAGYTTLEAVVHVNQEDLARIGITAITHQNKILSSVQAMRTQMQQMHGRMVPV

[12] = target: Ephrin type-A receptor 4 (Homo sapiens) (UniProt P54764); details: at 10 µM
[13] = target: Ephrin type-A receptor 5 (Homo sapiens) (UniProt P54756); details: at 1 µM
Ephrin type-A receptor 5 (Homo sapiens), sequence (P54756 whole entry): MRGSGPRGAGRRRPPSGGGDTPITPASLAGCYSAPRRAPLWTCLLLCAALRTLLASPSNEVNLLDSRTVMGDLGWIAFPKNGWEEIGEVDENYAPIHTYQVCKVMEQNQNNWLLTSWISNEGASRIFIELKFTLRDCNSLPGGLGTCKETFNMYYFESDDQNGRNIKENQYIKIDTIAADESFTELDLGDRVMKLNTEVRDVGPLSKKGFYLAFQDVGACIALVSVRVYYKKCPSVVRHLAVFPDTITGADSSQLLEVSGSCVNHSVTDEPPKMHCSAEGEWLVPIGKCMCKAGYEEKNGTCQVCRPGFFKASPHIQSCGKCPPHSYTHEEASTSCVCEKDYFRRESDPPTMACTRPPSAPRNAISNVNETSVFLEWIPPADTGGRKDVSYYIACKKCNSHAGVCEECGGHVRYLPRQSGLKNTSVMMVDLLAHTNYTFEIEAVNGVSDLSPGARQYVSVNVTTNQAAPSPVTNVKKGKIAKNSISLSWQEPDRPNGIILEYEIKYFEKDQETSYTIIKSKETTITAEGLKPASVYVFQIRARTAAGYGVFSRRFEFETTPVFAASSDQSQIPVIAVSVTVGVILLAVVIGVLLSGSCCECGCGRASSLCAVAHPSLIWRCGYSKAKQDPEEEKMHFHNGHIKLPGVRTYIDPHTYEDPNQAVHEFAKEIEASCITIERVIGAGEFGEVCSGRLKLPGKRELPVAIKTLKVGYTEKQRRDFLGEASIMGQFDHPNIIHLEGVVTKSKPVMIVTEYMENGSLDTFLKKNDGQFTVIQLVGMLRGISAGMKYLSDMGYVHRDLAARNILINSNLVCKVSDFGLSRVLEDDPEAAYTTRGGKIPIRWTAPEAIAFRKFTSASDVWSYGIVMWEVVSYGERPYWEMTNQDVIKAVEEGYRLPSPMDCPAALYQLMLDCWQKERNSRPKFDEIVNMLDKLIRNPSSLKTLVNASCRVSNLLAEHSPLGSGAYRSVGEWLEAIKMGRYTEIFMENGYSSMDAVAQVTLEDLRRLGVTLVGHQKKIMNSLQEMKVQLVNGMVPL

[14] = target: Ephrin type-A receptor 5 (Homo sapiens) (UniProt P54756); details: at 10 µM
[15] = target: Ephrin type-A receptor 7 (Homo sapiens) (UniProt Q15375); details: at 1 µM
Ephrin type-A receptor 7 (Homo sapiens), sequence (Q15375 28-998 limits assumed): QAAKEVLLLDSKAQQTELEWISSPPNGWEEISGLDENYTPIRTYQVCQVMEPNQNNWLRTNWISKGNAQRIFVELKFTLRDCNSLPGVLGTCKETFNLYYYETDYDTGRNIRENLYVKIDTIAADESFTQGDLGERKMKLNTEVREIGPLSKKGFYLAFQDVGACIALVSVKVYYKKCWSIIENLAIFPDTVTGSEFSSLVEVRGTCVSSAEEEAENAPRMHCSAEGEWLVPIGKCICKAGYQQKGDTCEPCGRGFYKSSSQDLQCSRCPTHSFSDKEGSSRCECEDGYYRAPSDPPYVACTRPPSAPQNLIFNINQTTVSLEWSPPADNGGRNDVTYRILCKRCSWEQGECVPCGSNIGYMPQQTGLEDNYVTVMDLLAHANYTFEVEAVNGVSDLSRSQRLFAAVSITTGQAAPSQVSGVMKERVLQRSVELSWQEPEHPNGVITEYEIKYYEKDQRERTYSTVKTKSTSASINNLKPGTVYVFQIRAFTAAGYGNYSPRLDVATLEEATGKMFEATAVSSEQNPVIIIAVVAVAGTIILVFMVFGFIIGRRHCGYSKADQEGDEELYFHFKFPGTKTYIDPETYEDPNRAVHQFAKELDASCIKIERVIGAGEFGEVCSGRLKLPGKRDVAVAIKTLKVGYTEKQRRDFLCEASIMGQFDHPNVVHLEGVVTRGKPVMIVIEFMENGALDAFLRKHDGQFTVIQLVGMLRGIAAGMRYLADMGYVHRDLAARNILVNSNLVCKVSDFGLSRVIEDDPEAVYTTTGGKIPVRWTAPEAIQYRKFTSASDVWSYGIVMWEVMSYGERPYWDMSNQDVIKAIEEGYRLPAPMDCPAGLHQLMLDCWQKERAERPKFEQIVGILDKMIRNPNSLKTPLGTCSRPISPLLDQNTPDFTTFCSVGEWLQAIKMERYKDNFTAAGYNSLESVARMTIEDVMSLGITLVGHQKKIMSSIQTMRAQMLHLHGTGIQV

[16] = target: Ephrin type-A receptor 7 (Homo sapiens) (UniProt Q15375); details: at 10 µM
[17] = target: T5, Ephrin type-A receptor 8 (Homo sapiens) (UniProt P29322); details: at 1 µM
T5 sequence (whole entry): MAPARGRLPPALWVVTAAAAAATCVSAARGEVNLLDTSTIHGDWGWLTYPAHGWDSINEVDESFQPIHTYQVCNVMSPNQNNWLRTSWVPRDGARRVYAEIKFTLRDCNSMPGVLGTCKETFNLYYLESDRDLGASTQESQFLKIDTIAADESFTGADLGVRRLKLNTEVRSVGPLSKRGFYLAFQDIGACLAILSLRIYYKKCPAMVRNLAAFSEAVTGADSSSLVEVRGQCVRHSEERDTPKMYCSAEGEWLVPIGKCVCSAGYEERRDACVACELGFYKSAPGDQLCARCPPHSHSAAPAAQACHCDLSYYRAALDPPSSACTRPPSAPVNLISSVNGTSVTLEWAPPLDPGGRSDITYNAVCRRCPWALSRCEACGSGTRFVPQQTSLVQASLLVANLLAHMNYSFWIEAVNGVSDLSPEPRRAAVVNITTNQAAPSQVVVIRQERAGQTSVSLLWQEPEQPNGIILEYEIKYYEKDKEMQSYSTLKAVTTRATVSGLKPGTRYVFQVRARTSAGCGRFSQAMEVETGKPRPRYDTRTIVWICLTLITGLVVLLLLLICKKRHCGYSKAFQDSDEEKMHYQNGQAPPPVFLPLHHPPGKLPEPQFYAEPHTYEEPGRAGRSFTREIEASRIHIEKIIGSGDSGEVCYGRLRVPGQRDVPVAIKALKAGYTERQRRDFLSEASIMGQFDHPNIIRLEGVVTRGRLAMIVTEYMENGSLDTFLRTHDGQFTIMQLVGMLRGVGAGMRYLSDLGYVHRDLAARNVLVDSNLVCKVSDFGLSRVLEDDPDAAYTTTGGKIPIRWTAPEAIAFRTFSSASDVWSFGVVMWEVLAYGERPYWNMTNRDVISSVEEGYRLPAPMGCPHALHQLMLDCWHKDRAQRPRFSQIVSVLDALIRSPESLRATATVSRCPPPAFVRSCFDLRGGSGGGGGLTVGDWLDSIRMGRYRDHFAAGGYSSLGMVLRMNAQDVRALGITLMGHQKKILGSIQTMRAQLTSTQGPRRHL

[18] = target: T5, Ephrin type-A receptor 8 (Homo sapiens); details: at 10 µM
[19] = target: T6, Ephrin type-B receptor 1 (Homo sapiens) (UniProt P54762); details: at 1 µM
T6 sequence (whole entry): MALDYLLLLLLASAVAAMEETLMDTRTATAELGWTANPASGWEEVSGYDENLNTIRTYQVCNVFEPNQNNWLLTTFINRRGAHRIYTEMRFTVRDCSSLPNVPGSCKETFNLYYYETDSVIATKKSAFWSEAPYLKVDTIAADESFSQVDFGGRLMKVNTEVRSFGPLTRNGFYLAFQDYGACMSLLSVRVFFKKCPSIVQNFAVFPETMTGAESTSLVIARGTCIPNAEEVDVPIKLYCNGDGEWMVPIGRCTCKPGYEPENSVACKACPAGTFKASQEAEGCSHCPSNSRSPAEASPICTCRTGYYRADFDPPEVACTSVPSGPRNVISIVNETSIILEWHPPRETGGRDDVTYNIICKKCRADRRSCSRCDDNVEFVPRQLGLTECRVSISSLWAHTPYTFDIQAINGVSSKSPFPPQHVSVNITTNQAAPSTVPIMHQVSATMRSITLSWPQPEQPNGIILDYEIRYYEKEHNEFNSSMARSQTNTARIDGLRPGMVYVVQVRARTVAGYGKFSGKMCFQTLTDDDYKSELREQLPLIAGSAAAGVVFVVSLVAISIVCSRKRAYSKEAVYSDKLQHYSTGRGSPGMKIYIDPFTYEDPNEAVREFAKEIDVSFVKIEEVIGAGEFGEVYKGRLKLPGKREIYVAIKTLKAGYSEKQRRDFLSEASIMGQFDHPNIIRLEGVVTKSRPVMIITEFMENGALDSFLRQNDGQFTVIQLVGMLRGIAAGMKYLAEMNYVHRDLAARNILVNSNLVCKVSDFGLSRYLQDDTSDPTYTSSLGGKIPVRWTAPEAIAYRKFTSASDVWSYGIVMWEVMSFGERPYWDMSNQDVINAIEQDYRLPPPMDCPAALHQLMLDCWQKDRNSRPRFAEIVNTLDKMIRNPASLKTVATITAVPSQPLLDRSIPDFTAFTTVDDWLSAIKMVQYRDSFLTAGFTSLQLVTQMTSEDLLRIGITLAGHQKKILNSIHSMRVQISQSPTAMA

Structure (SMILES)	residual activity [1]	residual activity [2]	residual activity [3]	residual activity [4]	residual activity [5]	residual activity [6]	residual activity [7]	residual activity [8]	residual activity [9]	residual activity [10]	residual activity [11]	residual activity [12]	residual activity [13]	residual activity [14]	residual activity [15]	residual activity [16]	residual activity [17]	residual activity [18]	residual activity [19]
CO[C@@H]1[C@H](N(C)C(=O)c2ccccc2)C[C@H]2O[C@]1(C)n1c3ccccc3c3c4c(c5c6ccccc6n2c5c31)C(=O)NC4	9%	90%	88%	101%	87%	81%	97%	95%	97%	99%	103%	90%	97%	86%	94%	70%	94%	97%	
Nc1ccc2ncnc(NCCc3ccc(Oc4ccccc4)cc3)c2c1	48%	103%	92%		107%	87%	98%	91%	95%	92%	125%	104%	110%	113%	112%	100%	104%	99%	114%
Cc1ccc(S(=O)(=O)/C=C/C#N)cc1	95%	96%	102%		95%	92%	106%	108%	103%	105%	106%	110%	107%	101%	94%	96%	94%	102%	93%
